Our source for the Potency and activity change, negative = inhibition values is PubChem BioAssay (Tox21).

SMILES strings stand for the structures. Records with an inconclusive call do not appear. Unmarked numbers belong to inactive results. Active and inactive are the calls of the source. The call rests on the fitted dose curve; in most records, active means well fitted curve in the direction sought with a large enough effect in the repeat runs; inconclusive means weak or mixed curves; inactive means no such curve, though single readings can be large; an effect the other way counts as inactive or inconclusive.

Test [1] concerns the target Cytochrome P450 2D6 (Homo sapiens) (UniProt P10635). Nature of the test: Cytochrome P450 Family 2 Subfamily D Member 6 (CYP2D6) small molecule antagonists: luciferase reporter qHTS assay (AID 1671196). Further: nearly all actives have a fitted effect of over 50% in size. Further: potency means the concentration at half of the fitted maximal effect. To be noted: P450-Glo CYP2D6 enzyme assay, luciferin luminescence, 1 h; series mostly up to 115 µM. Put shortly: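 P450-Glo format: CYP2D6 converts a proluciferin substrate to luciferin in an NADPH-driven reaction lasting 1 h at room temperature. Light output, proportional to CYP2D6 activity, reflects interference by test chemicals.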

In test [2] the target is Cytochrome P450 2C19 (Homo sapiens) (UniProt P33261). In words: Cytochrome P450 Family 2 Subfamily C Member 19 (CYP2C19) small molecule antagonists: luciferase reporter qHTS assay (AID 1671197). Further: nearly all actives have a fitted effect of over 65% in size. Further: potency means the concentration at half of the fitted maximal effect. To be noted: P450-Glo CYP2C19 enzyme, luciferin luminescence, 1 h; series mostly up to 115 µM. Put shortly:
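CYP2C19 P450-Glo, 1536-well qHTS. Cpd + enzyme/proluciferin substrate 10 min RT; + NADPH regen, 37C 1 h; stop with luciferin detection reagent, 20 min RT, luminescence (RLU). Pos ctrl ketoconazole.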
Background: In a reporter assay the amount or activity of a reporter protein is the signal.

The target in test [3] is Voltage-gated inwardly rectifying potassium channel KCNH2 (Homo sapiens) (UniProt Q12809). In words: Human Ether-a-go-go-Related Gene (hERG) channel small molecule antagonists: fluorescence cell-based qHTS assay (AID 1671200).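 Further: hERG-expressing U2OS cells given a thallium stimulus after FluxOR II dye loading; nearly all actives have a fitted effect of over 50% in size.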 To be noted: hERG-U2OS cells, FluxOR thallium flux fluorescence; series mostly up to 76.8 µM. An outline of the steps: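 hERG-U2OS cells plated overnight at 37 C, loaded with FluxOR II dye 1 h at RT in dark; after 10 min, thallium stimulus added. Fluorescence (480/540 nm) read kinetically for 2 min at 1 s intervals.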
Voltage-gated inwardly rectifying potassium channel KCNH2 (Homo sapiens), sequence (Q12809 whole entry, looked up): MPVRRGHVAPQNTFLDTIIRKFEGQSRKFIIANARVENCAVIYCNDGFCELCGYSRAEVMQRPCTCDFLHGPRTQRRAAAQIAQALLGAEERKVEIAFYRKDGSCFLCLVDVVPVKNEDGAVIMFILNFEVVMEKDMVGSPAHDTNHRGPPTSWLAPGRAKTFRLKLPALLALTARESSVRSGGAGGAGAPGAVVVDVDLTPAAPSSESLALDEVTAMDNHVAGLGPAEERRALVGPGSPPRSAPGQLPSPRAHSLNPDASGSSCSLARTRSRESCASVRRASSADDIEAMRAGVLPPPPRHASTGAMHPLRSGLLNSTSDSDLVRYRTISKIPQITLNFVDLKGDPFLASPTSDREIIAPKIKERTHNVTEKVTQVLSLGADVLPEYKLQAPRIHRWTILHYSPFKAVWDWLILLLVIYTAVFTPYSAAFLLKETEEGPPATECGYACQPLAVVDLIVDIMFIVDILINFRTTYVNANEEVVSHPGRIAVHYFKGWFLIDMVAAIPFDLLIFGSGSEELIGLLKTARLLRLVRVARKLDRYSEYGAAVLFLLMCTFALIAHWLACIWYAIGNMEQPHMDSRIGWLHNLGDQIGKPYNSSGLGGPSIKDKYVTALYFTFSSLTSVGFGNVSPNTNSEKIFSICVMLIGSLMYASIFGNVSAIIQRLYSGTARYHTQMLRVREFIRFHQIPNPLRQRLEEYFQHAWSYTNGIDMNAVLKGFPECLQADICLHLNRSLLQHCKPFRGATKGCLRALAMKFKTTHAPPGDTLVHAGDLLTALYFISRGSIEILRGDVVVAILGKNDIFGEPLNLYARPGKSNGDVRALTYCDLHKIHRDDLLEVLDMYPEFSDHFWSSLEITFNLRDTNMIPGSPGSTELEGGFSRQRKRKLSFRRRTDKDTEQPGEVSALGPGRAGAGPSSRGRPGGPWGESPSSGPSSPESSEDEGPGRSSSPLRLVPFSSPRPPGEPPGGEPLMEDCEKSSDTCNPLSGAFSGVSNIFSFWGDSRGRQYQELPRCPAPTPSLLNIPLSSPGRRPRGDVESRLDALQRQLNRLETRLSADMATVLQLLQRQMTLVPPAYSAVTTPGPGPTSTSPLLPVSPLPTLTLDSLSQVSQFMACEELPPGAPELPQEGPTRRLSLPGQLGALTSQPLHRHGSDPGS
(In general: hERG is a cardiac potassium channel; its block is linked to QT prolongation.)

The target in test [4] is Cytochrome P450 2C9 (Homo sapiens) (UniProt P11712). In words: Cytochrome P450 Family 2 Subfamily C Member 9 (CYP2C9) small molecule antagonists: luciferase reporter qHTS assay (AID 1671198). Further: nearly all actives have a fitted effect of over 50% in size. Further: potency means the concentration at half of the fitted maximal effect. Conditions: P450-Glo CYP2C9 enzyme assay, luciferin luminescence; series mostly up to 115 µM. An outline of the steps:
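CYP2C9 activity was measured with a P450-Glo proluciferin substrate. Enzyme–substrate mix was held with compound for 10 min at room temperature, then NADPH regeneration solution was added for 1 h at 37C. Luciferin product was read as luminescence.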

Test [5] concerns the target Cytochrome P450 3A4 (Homo sapiens) (UniProt P08684). Nature of the test: Cytochrome P450 Family 3 Subfamily A Member 4 (CYP3A4) small molecule antagonists: luciferase reporter qHTS assay (AID 1671201). Further: nearly all actives have a fitted effect of over 50% in size. Further: potency means the concentration at half of the fitted maximal effect. Conditions: P450-Glo CYP3A4 enzyme, luciferin luminescence, 1 h; series mostly up to 115 µM. Put shortly: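 P450-Glo CYP3A4 luminescent assay: compounds preincubated 10 min at room temperature with enzyme and proluciferin substrate, NADPH regeneration added, 1 h room-temperature reaction, stopped with luciferin detection reagent; luminescence read after 20 min. Ketoconazole positive control.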

For test [6], the target named is Cytochrome P450 1A2 (Homo sapiens) (UniProt P05177). In words: Cytochrome P450 Family 1 Subfamily A Member 2 (CYP1A2) small molecule antagonists: luciferase reporter qHTS assay (AID 1671199). Further: nearly all actives have a fitted effect of over 50% in size. Further: potency means the concentration at half of the fitted maximal effect. Conditions: P450-Glo CYP1A2 enzyme, luciferin luminescence, 1 h; series mostly up to 115 µM. An outline of the steps: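 Inhibition of CYP1A2 conversion of proluciferin to luciferin, detected by luminescence. Reaction run 1 h at room temperature with NADPH regeneration after brief compound preincubation.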
Cytochrome P450 1A2 (Homo sapiens), sequence (P05177 whole entry, looked up): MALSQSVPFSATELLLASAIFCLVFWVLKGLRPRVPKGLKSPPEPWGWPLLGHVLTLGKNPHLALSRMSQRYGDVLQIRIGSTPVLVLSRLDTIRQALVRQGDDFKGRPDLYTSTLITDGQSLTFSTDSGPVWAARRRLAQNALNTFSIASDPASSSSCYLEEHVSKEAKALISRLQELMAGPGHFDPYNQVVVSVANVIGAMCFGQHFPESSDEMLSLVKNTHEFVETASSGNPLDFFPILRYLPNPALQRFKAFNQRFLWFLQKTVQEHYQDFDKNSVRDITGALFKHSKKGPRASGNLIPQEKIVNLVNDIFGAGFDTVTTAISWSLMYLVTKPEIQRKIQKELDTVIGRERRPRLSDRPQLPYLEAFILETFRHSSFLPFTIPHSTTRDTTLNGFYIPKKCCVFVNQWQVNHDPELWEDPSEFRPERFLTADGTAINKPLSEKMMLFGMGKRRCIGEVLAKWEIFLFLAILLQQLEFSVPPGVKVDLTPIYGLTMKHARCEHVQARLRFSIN
On the % scale 0 is the no-effect control and ±100 the full control effect.

Cytochrome P450 3A4 (Homo sapiens), sequence (P08684 whole entry, looked up): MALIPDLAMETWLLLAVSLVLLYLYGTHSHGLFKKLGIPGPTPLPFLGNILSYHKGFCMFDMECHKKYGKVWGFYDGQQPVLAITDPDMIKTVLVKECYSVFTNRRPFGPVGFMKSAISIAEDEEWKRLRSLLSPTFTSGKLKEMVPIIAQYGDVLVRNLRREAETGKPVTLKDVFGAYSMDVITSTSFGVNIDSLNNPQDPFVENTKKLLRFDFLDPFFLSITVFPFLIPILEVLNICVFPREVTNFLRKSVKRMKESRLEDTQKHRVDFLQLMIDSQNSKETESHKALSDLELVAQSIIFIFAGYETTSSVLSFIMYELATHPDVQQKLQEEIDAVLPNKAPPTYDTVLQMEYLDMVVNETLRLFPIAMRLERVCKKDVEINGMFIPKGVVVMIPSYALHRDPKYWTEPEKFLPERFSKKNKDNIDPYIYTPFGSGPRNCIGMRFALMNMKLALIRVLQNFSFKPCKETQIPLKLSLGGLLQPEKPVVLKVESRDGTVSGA
Cytochrome P450 2C9 (Homo sapiens), sequence (P11712 whole entry, looked up): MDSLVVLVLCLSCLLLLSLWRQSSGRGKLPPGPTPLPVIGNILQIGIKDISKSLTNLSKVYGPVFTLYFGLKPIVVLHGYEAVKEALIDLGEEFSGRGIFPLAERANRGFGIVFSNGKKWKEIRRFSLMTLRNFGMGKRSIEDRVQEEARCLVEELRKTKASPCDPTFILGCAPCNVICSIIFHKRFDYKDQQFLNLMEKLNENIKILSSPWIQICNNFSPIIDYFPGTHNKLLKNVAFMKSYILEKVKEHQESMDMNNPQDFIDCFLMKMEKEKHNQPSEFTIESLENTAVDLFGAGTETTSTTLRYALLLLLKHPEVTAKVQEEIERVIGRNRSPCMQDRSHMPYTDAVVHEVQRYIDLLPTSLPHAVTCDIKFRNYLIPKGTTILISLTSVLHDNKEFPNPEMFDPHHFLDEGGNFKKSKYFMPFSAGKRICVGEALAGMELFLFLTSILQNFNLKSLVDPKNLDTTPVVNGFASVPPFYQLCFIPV
Cytochrome P450 2C19 (Homo sapiens), sequence (P33261 whole entry, looked up): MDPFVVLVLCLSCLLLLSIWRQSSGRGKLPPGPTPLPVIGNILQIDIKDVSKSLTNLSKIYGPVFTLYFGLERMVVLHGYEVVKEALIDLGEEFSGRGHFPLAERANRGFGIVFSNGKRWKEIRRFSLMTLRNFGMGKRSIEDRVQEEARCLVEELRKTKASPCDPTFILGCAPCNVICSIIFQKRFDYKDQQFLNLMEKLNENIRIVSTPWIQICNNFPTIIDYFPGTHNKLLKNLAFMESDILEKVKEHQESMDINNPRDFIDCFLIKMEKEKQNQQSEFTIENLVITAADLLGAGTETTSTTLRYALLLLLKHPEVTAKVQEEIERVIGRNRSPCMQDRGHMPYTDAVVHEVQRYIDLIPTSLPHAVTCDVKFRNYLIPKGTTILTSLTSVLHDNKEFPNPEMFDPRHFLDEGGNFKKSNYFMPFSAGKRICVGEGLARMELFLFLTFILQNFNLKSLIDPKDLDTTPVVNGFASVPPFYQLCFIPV
Cytochrome P450 2D6 (Homo sapiens), sequence (P10635 whole entry, looked up): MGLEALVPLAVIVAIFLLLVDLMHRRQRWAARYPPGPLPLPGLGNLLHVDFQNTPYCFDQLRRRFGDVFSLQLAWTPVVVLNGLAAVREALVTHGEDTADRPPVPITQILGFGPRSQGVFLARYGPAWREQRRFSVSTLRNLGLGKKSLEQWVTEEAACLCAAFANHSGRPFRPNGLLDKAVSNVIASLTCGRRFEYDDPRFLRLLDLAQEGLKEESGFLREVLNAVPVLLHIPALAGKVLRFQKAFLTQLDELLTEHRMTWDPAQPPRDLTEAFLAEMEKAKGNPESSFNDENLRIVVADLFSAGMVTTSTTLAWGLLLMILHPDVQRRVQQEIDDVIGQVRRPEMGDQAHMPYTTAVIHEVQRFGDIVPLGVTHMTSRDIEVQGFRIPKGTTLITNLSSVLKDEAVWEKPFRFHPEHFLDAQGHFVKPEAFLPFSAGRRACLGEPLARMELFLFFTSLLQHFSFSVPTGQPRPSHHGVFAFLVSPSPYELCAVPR

`CC(C)CC(O)Cc1ccccc1` (stereo unspecified): the Potency result in test [1] and in test [3] was “inactive” throughout. Also, the Potency in test [2] was 71 µM (active).
`Clc1cc(Cl)c(Cl)c(Cl)c1Cl`: the Potency result in test [1], in test [2], in test [4] and in test [5] was “inactive” throughout.
For `CCCCCC(=O)CC`, the Potency result in test [1], in test [2] and in test [3] was “inactive” in each case.
`CC(=O)c1ccc(O)c(C(N)=O)c1`: the Potency result in test [1], in test [2], in test [4] and in test [5] was “inactive” each time.
Regarding `CC(C)(C)c1ccc(N)cc1`, the Potency result in test [1], in test [2], in test [6] and in test [3] was “inactive” in each case. Moreover, the Potency in test [5] was 28.3 µM (active).
Regarding `C=C(C)C(=O)OCCOC1CC2CC1C1C=CCC21` (stereo unspecified), the Potency result in test [1] and in test [5] was “inactive” throughout. The Potency in test [2] was 30.3 µM (active); in test [4] it was 42.9 µM (active).
Take `CCCC(=O)CC`: the Potency result in test [1], in test [4], in test [3] and in test [5] was “inactive” each time. Further, the Potency in test [2] is 41.2 µM (active).
With `CC(C)C(C)C`, the Potency result in test [1], in test [2], in test [4] and in test [5] was “inactive” each time.
In the case of `COc1cc(C(=O)NC2CCCNC2)cc(OC)c1OC` (stereo unspecified), the Potency result in test [1], in test [2], in test [3] and in test [5] was “inactive” each time. In addition, in test [6], the Potency was 15.5 µM (active).
`BrCCOc1ccccc1`: the Potency in test [1] was 56.6 µM (active); in test [2], 89.6 µM (active). In addition, the Potency entry in test [4], in test [3] and in test [5] was “inactive” in each case.
Consider `C/C=C(\C)C(=O)OC/C=C(\C)CCC=C(C)C`, for which the Potency entry in test [1], in test [2], in test [3] and in test [5] was “inactive” each time.
As to `CCC(C)(C)C`, the Potency entry in test [1], in test [2], in test [3] and in test [5] was “inactive” each time. The Potency in test [6] was 37.7 µM (active).
As to `CNC(C)=O`, the Potency result in test [1], in test [2], in test [4], in test [3] and in test [5] was “inactive” in each case.
On to `CCc1ncc(C)[nH]1`, for which the Potency result in test [1], in test [2], in test [4], in test [3] and in test [5] was “inactive” each time.
For the compound `N=C(N)N`, the Potency result in test [1], in test [2], in test [6] and in test [3] was “inactive” in each case.
On to `c1coc(Cn2cccc2)c1`, for which the Potency result in test [1], in test [2], in test [4], in test [3] and in test [5] was “inactive” throughout.
For `N#Cc1ccccc1C#N`, the Potency result in test [1], in test [2], in test [4], in test [3] and in test [5] was “inactive” throughout.
In the case of `O=C(O)COc1ccc2ccccc2c1`, the Potency result in test [1], in test [2], in test [6], in test [3] and in test [5] was “inactive” throughout.
With `Cc1cc(=O)oc2cc(O[C@@H]3SC[C@@H](O)[C@H](O)[C@H]3O)ccc12`, the Potency entry in test [1], in test [2], in test [4] and in test [5] was “inactive” each time.
In the case of `CCCCCCCCCCCCCC(=O)OCC`, the Potency result in test [1], in test [2], in test [4], in test [3] and in test [5] was “inactive” each time.
Turning to `CC/C=C/CCCCCCCCCCOC(C)=O`, the Potency entry in test [1], in test [2], in test [4] and in test [5] was “inactive” in each case.
On to `CN(C)c1ccncc1`, for which, in test [1], the Potency was 31.7 µM (active). The Potency result in test [2], in test [4] and in test [5] was “inactive” each time.
For `NC[C@H]1O[C@H](O[C@H]2[C@H](O)[C@@H](O[C@H]3O[C@H](CO)[C@@H](O)[C@H](N)[C@H]3O)[C@H](N)C[C@@H]2N)[C@H](N)[C@@H](O)[C@@H]1O`, the activity change, negative = inhibition in test [1] is 0.727% [at 23.6 µM]; in test [2] it was 39.5% [at 23.6 µM]; in test [4], 16.5% [at 23.6 µM]; in test [3] it was 1.37% [at 15.8 µM]; in test [5], 6.04% [at 23.6 µM].
`CCCCCCCCS(=O)(=O)O`: the Potency result in test [1], in test [2], in test [6], in test [3] and in test [5] was “inactive” in each case.
With `CCC(C)c1nccnc1OC` (stereo unspecified), the Potency entry in test [1], in test [2], in test [4], in test [3] and in test [5] was “inactive” each time.
On to `CNC(=O)c1c(I)c(NC(C)=O)c(I)c(C(=O)O)c1I`, for which the Potency result in test [1], in test [2], in test [4], in test [3] and in test [5] was “inactive” throughout.
For the compound `CC(C)(C)C(=O)CCc1ccc(Cl)cc1`, the Potency entry in test [1], in test [3] and in test [5] was “inactive” each time. The Potency in test [2] was 7.1 µM (active).
As to `CCCCN(CCCC)CCCCCCN(CCCC)CCCC`, the Potency in test [1] was 5.03 µM (active). Besides, the Potency result in test [2], in test [6] and in test [5] was “inactive” each time.
Regarding `CC(C)(C)c1ccc(C(=O)CCCCl)cc1`, the Potency entry in test [1], in test [2], in test [4], in test [3] and in test [5] was “inactive” each time.
As for `COC(=O)c1c(C)cc(O)c(C)c1O`, the Potency is 31.7 µM (active) in test [1], 7.96 µM (active) in test [2] and 0.252 µM (active) in test [6]. The Potency result in test [3] is “inactive”.
`CCCCCCCOC(C)=O`: the Potency entry in test [1], in test [4], in test [3] and in test [5] was “inactive” each time.
As for `Cc1ccccc1OCC(=O)O`, the Potency entry in test [1], in test [6], in test [3] and in test [5] was “inactive” in each case. Further, in test [4], the Potency was 79.6 µM (active).
As to `O=C1CCCc2c(O)cccc21`, the Potency result in test [1], in test [4], in test [3] and in test [5] was “inactive” each time. Further, in test [6], the Potency is 34.7 µM (active).
In the case of `CCCCS`, the Potency entry in test [1], in test [4], in test [3] and in test [5] was “inactive” throughout.
Turning to `COc1ccccc1N1CCN(CC(O)COc2cc(OC)c(OC)c(OC)c2)CC1` (stereo unspecified), the Potency entry in test [1], in test [2] and in test [5] was “inactive” each time.
For the compound `Cc1nnc(C(=O)NC(C)(C)c2nc(C(=O)NCc3ccc(F)cc3)c(O)c(=O)n2C)o1`, the Potency result in test [1], in test [4], in test [6] and in test [5] was “inactive” each time.
For `N#Cc1cc(NC(=O)C(=O)O)c(Cl)c(NC(=O)C(=O)O)c1`, the Potency result in test [1], in test [4] and in test [6] was “inactive” each time.
Turning to `CC12CCCC=C1C(=O)OC2=O` (stereo unspecified), the Potency entry in test [1], in test [2], in test [3] and in test [5] was “inactive” in each case.
